# Among all 360,000 compounds or so, about 7,500 (2.1%) were called active. Not shown: some 8% with an inconclusive outcome. Calls come from the whole dose curve; as a rule, active = well fitted cell-killing curve with a large enough effect; inconclusive = small, poorly fitted or top-dose-only effect, or effect the other way, or another doubt; inactive = no such curve, though single readings can be large or run the other way. The list comes from a sample in which actives are over-represented; it also holds similar structures and randomly drawn compounds. Where a call stands in place of a potency, no number is given. Some compounds were tested as several samples or in several runs, with calls that do not always agree.
# Assay: qHTS for induction of synthetic lethality in tumor cells producing 2HG: qHTS for the HT-1080-IDH1KD cell line
# Settings: HT-1080 IDH1 knockdown viability, ATP luminescence, 48 h; series mostly up to 46.1 µM
# Procedure, shortened: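 Assay cells: HT-1080 with IDH1 knockdown, 750 per well, RPMI/5% FBS. Exposure: 48 h at 37 °C following 2 h pre-incubation. Read: CellTiter-Glo luminescence; fitted concentration-response, curve class assigned.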
# Potency is the fitted concentration of half-maximal effect.
row,Structure (SMILES),Potency
1,CCOC(=O)C1CCCN(C(=O)c2cccc3ccccc23)CC1 (stereo not given),inactive
2,COc1ccc(-n2c(-c3ccc(Cl)cc3)n[nH]c2=S)c(OC)c1,inactive
3,O=C(Nc1ccc2c(c1)OCCO2)c1ccoc1,inactive
4,CCc1nc2c(OCC(=O)C(C)(C)C)cccn2c1N(C)C(=O)c1ccccc1F,inactive
5,COc1cccc(CNC(=O)Cc2csc(Nc3nc(=S)[nH]c4ccccc34)n2)c1,inactive
6,CCOc1cccc(=O)c2c(C)n(CC3CCCO3)c(C)c12 (stereo not given),inactive
7,COc1cccc(NC(=O)c2nn(C34CC5CC(CC(C5)C3)C4)cc2[N+](=O)[O-])c1,inactive
8,CC[C@]1(O)CC2CN(CCc3c([nH]c4ccccc34)[C@@](C(=O)OC)(c3cc4c(cc3OC)N(C=O)[C@H]3[C@@](O)(C(=O)OC)[C@H](OC(C)=O)[C@]5(CC)C=CCN6CC[C@]43[C@@H]65)C2)C1 (stereo not given in full),0.184 µM (active)
9,COC(=O)[C@]12CCCCC=C1N(Cc1cccc3ccccc13)C(=O)[C@H](CC(=O)N1CCOCC1)C2,inactive
10,CN(Cc1ccccc1)CC(O)COc1ccc(CNCc2cc3ccccc3s2)cc1 (stereo not given),20.6 µM (active)
11,N#C/C=C(/c1ccc(F)cc1)N1CCOCC1,inactive
12,Cc1nc(N2CCN(c3ccccn3)CC2)c2c(C)c(C(=O)Nc3ccc(F)cc3)sc2n1,inactive
13,COCC(C)OC(=O)c1c(N)n(CCCN2CCOCC2)c2nc3ccccc3nc12 (stereo not given),inactive
14,Cc1cc(Br)cn2c(Cc3ccccc3C(F)(F)F)c(-c3ccc(Cl)cc3)nc12,inactive
15,Cc1ccc(NNC(=O)c2cccs2)cc1Cl,5.8 µM (active)
16,N=C1C(c2nc3ccccc3s2)=C(O)CN1NC(=O)c1ccc([N+](=O)[O-])cc1,20.6 µM (active)
17,CC1(C(=O)O)CCCN(C(=O)/C=C/c2ccccc2)C1 (stereo not given),inactive
18,CCc1nc(C)ccc1OCC(=O)N(CC)CC,inactive
19,CCCCc1nc2ccc(F)cc2cc1C,inactive
20,Cc1nc(C(F)(F)F)ccc1C(=O)N1CCC1(C)C(=O)NS(=O)(=O)c1ccccc1 (stereo not given),inactive
21,Cc1cc(N)n2nc(-c3ccc(C(C)(C)C)cc3)cc2n1,20.6 µM (active)
22,CC(C)(C)CC(=O)Nc1nnc(SCC(=O)NCc2cccs2)s1,inactive
23,O=C1NC[C@H](CCCCN2C[C@H](Cc3ccccc3)N(Cc3ccccc3)C(=O)C2=O)N(CCc2ccc(O)cc2)C1=O,inactive
24,Cc1csc(=O)n1CCC(=O)OCC(=O)Nc1ccc(N2CCOCC2)cc1,inactive
25,CCc1ccc([C@@H]2CC(=O)[C@@H]3CN(S(=O)(=O)c4ccc(C)cc4)[C@H](c4ccc(Cl)cc4)C[C@@H]3N2S(=O)(=O)c2ccc(C)cc2)cc1,inactive

row,Structure (SMILES),Potency
1,Cc1ccc2nc(N(CCN(C)C)C(=O)C3=COCCO3)sc2c1,inactive
2,O=C(CC(O)(C(F)(F)F)C(F)(F)F)Nc1ccc(Cl)c(Cl)c1,11.6 µM (active)
3,CCNC(=O)C1(C)CCCN(C(=O)c2ccc3ccccc3n2)C1 (stereo not given),inactive
4,CCCCCCN1CCN(C2CN(Cc3cn(CCCCCC)nn3)S(=O)(=O)C2)CC1 (stereo not given),inactive
5,O=C(O)c1ccccc1Cc1ccc(F)c2ccccc12,inactive
6,CCOC(=O)[C@]12CCC=C1N(CCC1=CCCCC1)C(=O)[C@H](CC(=O)NCc1ccc(C)o1)C2,inactive
7,COC(=O)c1ccc2nc(-c3ccc(C)cc3)c(Cc3ccc(OC)cc3C)n2c1,inactive
8,CC(=O)Nc1ccc(C=Cc2ccc([N+](=O)[O-])cc2)cc1,inactive
9,C/C(=N\NC(=O)c1ccoc1C)c1ccccc1O,13 µM (active)
10,COc1cc2c(=O)n(C)c3ccccc3c2cc1OC,inactive
11,COc1ccc(Nc2cc(=O)oc3ccccc23)cc1,5.8 µM (active)
12,O=C(CO/N=C/c1ccccc1O)NNC(=O)c1ccccc1Cl,inactive
13,CS(=O)(=O)Nc1cccc(C2=NN(C(=O)c3cccc(F)c3)C(c3cccs3)C2)c1 (stereo not given),inactive
14,C1=C(CCNc2ncnc3c2cnn3-c2ccccc2)CCCC1,inactive
15,COc1ccc(Nc2cc(C)nc(-n3nc(C)cc3C)n2)cc1,0.794 µM (active)
16,CCn1c(SCC(=O)Nc2ccc3c(c2)OCCO3)nnc1-c1ccncc1,inactive
17,CC(=O)NC1=NN(C(C)=O)C(C)(CCS(=O)(=O)c2ccc(Cl)c(Cl)c2)S1 (stereo not given),inactive
18,CCOC(=O)c1c(C)[nH]c(C)c1C(=O)COC(=O)/C=C/c1cccc([N+](=O)[O-])c1,inactive
19,CCNC(=O)C1(C)CCCN(Cc2noc(-c3ccccc3OC)n2)C1 (stereo not given),inactive
20,CCOCc1nnc(NC(=O)CSc2ccc(C)cc2)s1,inactive
21,COc1ccc(-c2[nH]ncc2CN(C)Cc2c(C)n[nH]c2C)c(OC)c1,inactive
22,CC(C)c1cc(CN2CCOCC2)cc(C(C)C)c1O,inactive
23,COc1ccc(C(C)(O)c2nc(-c3ccc(C)c(C)c3)cs2)cc1 (stereo not given),inactive
24,Cc1ccc(C(=O)NC(C)C(c2cccs2)N2CCOCC2)cc1C (stereo not given),inactive
25,OC(c1ccccc1)c1nc(-c2cnc3ccccc3c2)cs1 (stereo not given),inactive

row,Structure (SMILES),Potency
1,CCC(=O)Nc1ccc2nc(C)n(Cc3ccccc3Cl)c(=O)c2c1,inactive
2,O=C(NN=Cc1ccccc1)c1ccccc1,inactive
3,Cc1cc2oc(=O)cc(CN(C)Cc3ccccc3)c2cc1Cl,inactive
4,COC(=O)COc1cccc2c(=O)n(CC(=O)NCc3ccccc3)ccc12,2.31 µM (active)
5,O=C(CN1C(=O)NC2(CCc3ccccc32)C1=O)NC1CCCCC1 (stereo not given),inactive
6,Cc1cccc2nc(CSc3nc4[nH]ncc4c(=O)n3-c3cccc(Cl)c3)cc(=O)n12,inactive
7,C=C1C=C(C)n2ncc(C(=O)Nc3ccccc3O)c2N1,inactive
8,CCCC(=O)N1CCC1(C)C(=O)NCc1ccc(C(C)C)cc1 (stereo not given),inactive
9,C=CCNC(=O)/C(=C\c1cccc([N+](=O)[O-])c1)NC(=O)c1ccccc1,inactive
10,COc1ccc(Br)c(Cn2c(C)c(C(=O)NCc3cccs3)sc2=O)c1,inactive
11,CC1(C(=O)NS(=O)(=O)c2ccc3ccccc3c2)CCN1C(=O)C1(c2ccc(Cl)cc2)CCC1 (stereo not given),inactive
12,COCCNc1nc(Nc2ccccc2Cl)c2sc(-c3ccccc3)cc2n1,inactive
13,CCN(CC)C(=O)C(C)N1c2cccc3cccc(c23)S1(=O)=O (stereo not given),inactive
14,Cc1onc(-c2ccccc2)c1-c1nnc(COC(=O)c2ccc(N(C)C)cc2)o1,inactive
15,Oc1ccc(N2CCN(C(=S)NCc3ccccc3)CC2)cc1,16.4 µM (active)
16,COc1ccccc1N1CCN(C(=O)c2cc(=O)c3cc(C)cc(C)c3o2)CC1,0.0103 µM (active)
17,COc1ccc(-c2ccc(C(=O)NCCN3CCOCC3)c3occc23)c(C)c1,18.4 µM (active)
18,c1cc(-c2ccc3[nH]ccc3c2)n2ccnc2c1,inactive
19,CN(C)c1cccc(NC(=O)c2ccc(-c3ccc(F)c(F)c3)c3ccoc23)c1,inactive
20,CC(C)n1c(-c2cccs2)nc2ccccc21,inactive
21,CC(C)(O)C(=O)NN(C(=O)c1ccccc1)c1cccc(Br)c1,inactive
22,COC(=O)c1ccc(NC(=O)Nc2ccc(C)cc2)cc1,inactive
23,COc1ccc(C(N)c2csc(NC(=O)Nc3cccc(C(F)(F)F)c3)n2)cc1 (stereo not given),18.4 µM (active)
24,CCCCN(CCCC)CC(O)Cn1c2ccccc2c(=O)c2ccccc21 (stereo not given),inactive
25,OC[C@@H]1CN(Cc2ccc(F)cc2)C[C@H](n2cnc3c(NC4CCCC4)ncnc32)O1,inactive

row,Structure (SMILES),Potency
1,CC(=O)c1cccc(NC(=S)N2CCCC2)c1,inactive
2,Cc1ccc(OCC(=O)NCCCNC(=O)c2cccnc2)cc1C,18.4 µM (active)
3,COc1cc(F)ccc1-c1cc(C(=O)NCC2CCCCC2)[nH]n1,inactive
4,COc1cc(OC)cc(C(=O)N[C@H](C(=O)NNC(=O)c2ccc(Br)cc2)C(C)C)c1,inactive
5,O=C(C[C@H]1C[C@H]2c3cc(NS(=O)(=O)c4ccc(F)cc4)ccc3O[C@H]2[C@H](CO)O1)NCc1cc(F)ccc1F,inactive
6,CCOc1ccc(CCNC(=O)COC(=O)c2ccc(C)c(S(=O)(=O)N3CCOCC3)c2)cc1OCC,inactive
7,COc1cccc(CNc2nc(NCc3cccs3)nc3ccsc23)c1,23.1 µM (active)
8,C=CCOc1ccccc1CNn1c(C)n[nH]c1=S,inactive
9,N#CC1(Nc2ccc3c4c(cccc24)CC3)CCCCC1,inactive
10,COc1ccc(/C=C2\SC(=S)N(CCC(=O)N3CCOCC3)C2=O)cc1OC,inactive
11,COc1ccc(/C=C/C(=O)Nc2ccc(C34CC5CC(CC(O)(C5)C3)C4)cc2)cc1OC,2.59 µM (active)
12,CCOC(=O)C(=Cc1ccccc1)C(=O)c1ccccc1,18.4 µM (active)
13,COc1ccc(S(=O)(=O)/N=C2\C=C(NS(=O)(=O)c3ccccc3)C(=O)c3ccccc32)cc1,20.6 µM (active)
14,Cc1cc(-c2ccc(C)c(S(=O)(=O)NCCCN(Cc3ccccc3)C(C)C)c2)on1,inactive
15,COc1ccc(CN2CCC(n3nccc3NC(=O)CCCc3ccccc3)CC2)cc1C,18.4 µM (active)
16,CC(=O)Nc1ccc2nc(NC(=O)CS(=O)(=O)c3ccc(F)cc3)sc2c1,inactive
17,N#C/C(=C(/O)COC(=O)COc1ccc(Cl)cc1)c1nc2ccccc2[nH]1,inactive
18,Cc1cccc(C(=O)Nc2ccc(C(=O)N/N=C/c3cccc(C)n3)cc2)c1,inactive
19,CCn1c(SCc2ccccc2)nc2cc(OC)c(OC)cc2c1=O,inactive
20,O=C1c2ccccc2C(c2nc3ccccc3[nH]2)N1c1ccccc1 (stereo not given),inactive
21,Cc1ccccc1C(=O)Nc1ccc(N2CCCCCC2)cc1,14.6 µM (active)
22,CCOCCCn1c(NN)nc2ccccc2c1=O,inactive
23,CCCCCc1c(-c2ccc(OC)c(OC)c2)ncn1CCc1ccccc1OC,10.3 µM (active)
24,CC(=O)Nc1cc(-c2ccc(N3CCN(C)CC3)cc2)cn2c(-c3cccc(C(=O)N(C)C)c3)cnc12,inactive
25,CNN/C(N=Cc1ccc([N+](=O)[O-])s1)=N\S(=O)(=O)c1cc(C)c(Cl)cc1SCc1ccccc1,inactive

# Source: PubChem BioAssay AID686971 (National Center for Advancing Translational Sciences (NCATS), 2013)
